Most compounds without a hit are left out; they make up all but 19% or so of the library.
HT1080-NT tox: qHTS for induction of synthetic lethality in tumor cells producing 2HG: qHTS for the HT-1080-NT fibrosarcoma cell line | HT-1080-NT fibrosarcoma viability, CellTiter-Glo ATP luminescence, 48 h | Potency, µM (series often up to 46.1 µM), without a hit: at the top dose activity, negative = less viability, actives largely listed as cytotoxic | 1.6% of 360,000 active;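 also: NT is the 2HG producing partner of a matched IDH1 knockdown line; 0% = DMSO-treated cells and -100% = media-only wells without cells; nearly all actives have a fitted effect of over 55% in size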
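A 48-hour cytotoxicity screen used HT-1080-NT cells plated 2 hours before compound delivery. ATP-based CellTiter-Glo luminescence measured viability, normalized to DMSO and no-cell controls.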
KB-V1 MDR tox: qHTS assay for MDR1-selective chemotherapeutics: Primary screen using the drug-selected MDR subline cells KB-V1; KB-V1 MDR cells viability, CellTiter-Glo, 72 h; Potency, µM (doses to about 46.1 µM), actives largely listed as cytotoxic; 3.4% of 400,000 active; AID 1347076, 2019; also: nearly all actives have a fitted effect of over 60% in size
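Cytotoxicity via CellTiter-Glo luminescence after 72 h compound exposure at 37 degrees C. Cells: drug-selected KB-V1 line, DMEM phenol-red free plus 10% FBS. Compounds tested at multiple concentrations; normalized data fitted to concentration-effect curves.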
HT1080 IDH1KD tx: qHTS for induction of synthetic lethality in tumor cells producing 2HG: qHTS for the HT-1080-IDH1KD cell line; AID 686971, 2013; 2% of 360,000 active; Potency, µM (series often up to 46.1 µM), for inactives: at the highest dose activity, negative = toxicity, usual class: cytotoxic; HT-1080 IDH1 knockdown viability, ATP luminescence, 48 h;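 also: 0% = DMSO wells and -100% = cell-free medium wells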
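After a 2 h attachment period, IDH1KD HT-1080 cells took pin-transferred compound for 48 h at 37 °C; ATP-based luminescence after 10 min room-temperature reagent incubation reported viability.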
KB-3-1 cytotox: qHTS assay for MDR1-selective chemotherapeutics: Primary screen using the parental adenocarcinoma cell KB-3-1 | KB-3-1 viability, CellTiter-Glo ATP luminescence, 72 h | Potency, µM (series often up to 46.1 µM), hits mostly cytotoxic | 1.4% of 400,000 active; also: nearly all actives have a fitted effect of over 60% in size
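Cells are dispensed, compounds pinned in, plates held at 37 °C for 72 h, then CellTiter-Glo is added and luminescence read after 10 minutes. Cell line: parental KB-3-1 in phenol-red-free DMEM, 10% FBS.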
TDP1 cell noCPT: qHTS for Inhibitors of human tyrosyl-DNA phosphodiesterase 1 (TDP1): qHTS in cells in absence of CPT | DT40 Tdp1-/- hTDP1 cells, no CPT, ATP luminescence, 48 h | Potency, µM (top dose mostly 46.2 µM), without a hit: at the top dose activity change, negative = growth inhibition, usual class: inhibitors | 15% of 420,000 active | AID 686978, 2013; also: nearly all actives have a fitted effect of over 55% in size
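Stably hTDP1-transfected Tdp1-null chicken DT40 cells were treated with library compounds minus camptothecin and grown for at least 48 hr at 37 °C, after which cellular ATP was quantified by luminescence.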
TDP1 cell CPT: qHTS for Inhibitors of human tyrosyl-DNA phosphodiesterase 1 (TDP1): qHTS in cells in presence of CPT. chicken DT40 Tdp1-/-;hTDP1 cells + 20 nM CPT, ATP luminescence, 48 h. Potency, µM (series often up to 46.2 µM), for the others: at the top dose activity change, negative = growth inhibition, usual class: inhibitors. 12% of 420,000 active. AID 686979, 2013; also: nearly all actives have a fitted effect of over 55% in size
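Chicken DT40 Tdp1-/- cells complemented with human TDP1, 400 cells/well, exposed to compounds plus 20 nM camptothecin for at least 48 h at 37 C; viability read as ATP content by CellTiter-Glo luminescence.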
* marks the source's active call; other numbers are inactive results; i = inactive; u = inconclusive; x = no result shown; [ ] = dose if it differs, or a comment. Calls follow the shape of the dose curve; as a rule, active = well fitted curve in the direction sought with a large enough effect; inconclusive = small, poorly fitted or top-dose-only effect, or another doubt; inactive = no such curve, though single readings can be large; an effect the other way counts as inactive or inconclusive. Unless noted, % is scaled to controls: 0 for no effect and ±100 for the full control effect; potency is read from the fitted curve at half-maximal effect.

SMILES | HT1080-NT tox | KB-V1 MDR tox | HT1080 IDH1KD tx | KB-3-1 cytotox | TDP1 cell noCPT | TDP1 cell CPT
CCOC(=O)c1c(-c2ccccc2)csc1NC(=O)C(C)NCc1ccco1 (stereo not given) | -11.6% | u | -11.4% | i | u | 18.4µM*
CC(NC(=S)NCCc1ccccc1)C(c1cccs1)N1CCN(Cc2ccccc2)CC1 (stereo not given) | u | i | u | u | u | 16.4µM*
COc1ccc(/C=C2\SC(=Nc3ccccc3Cl)NC2=O)c(OC)c1 | u | u | u | u | 14.6µM* | 25.9µM*
CCOC(=O)C1CCCN(C(=O)c2sc3nc(C)nc(N(CC)CC)c3c2C)C1 (stereo not given) | -0.5%[9.24 µM] | i | -7.1% | i | u | 23.1µM*
CCCCN(C)C(=O)C1CCC(CNS(=O)(=O)c2ccc3c(c2)CC(C)N3C(=O)C2CC2)CC1 (stereo not given) | u | u | u | u | 23.1µM* | 10.3µM*
O=C(Nc1cc(Cl)ccc1Cl)c1ccc(OC(=O)c2ccco2)cc1 | 8.8% | i | -23.8% | i | u | -3.7%
CC1=C(C(=O)Nc2ccc(Br)cc2)C(c2ccco2)NC(=O)N1 (stereo not given) | -12.8% | i | -5.9% | i | u | 23.1µM*
CCOC(=O)c1sc(NC(=O)CCN2CCCCCC2)c(C(=O)OCC)c1C | u | i | u | i | u | u
CC1=C(C(=O)Nc2ccc(C)cc2C)C(c2cccs2)n2nc(SCc3ccc(Cl)cc3)nc2N1 (stereo not given) | x | u | x | i | 11.6µM* | 10.3µM*
CCCCCCCCCCCCCCCCCCc1ccc(C(=O)/C=C/C(=O)O)cc1 | x | x | x | x | -15.8% | 0.6%
Cc1ccc(CNCc2c(C(=O)O)n(Cc3ccc(C)cc3)c3cc(C)ccc23)cc1 | x | i | x | i | u | 23.1µM*
C[C@@H](NC(c1ccc(F)cc1)c1ccc2cccnc2c1O)c1ccccc1 (stereo not given in full) | x | i | x | u | x | x
CCOC(=O)c1c(NC(=O)CN2C(=O)NC3(CCC(C)CC3)C2=O)sc(C(=O)N(C)C)c1C (stereo not given) | -0.3% | i | -0.7% | i | -2.0% | 16.4%
O=C(COc1ccc([N+](=O)[O-])cc1)Nc1ccc2c(c1)CCC2 | 5.1% | u | 6.3% | i | u | u
Cc1cccc(NC(=O)N2CCC(C(=O)c3ccc(F)cc3)CC2)c1 | -26.9% | i | u | i | u | u
Cc1cccc(C(=O)OCC(=O)N2CCCC2=O)c1O | 0.6% | i | -3.1% | i | 11.7% | 0.2%
Cc1ccccc1-n1c(SC(C)C(=O)NCC2CCCO2)nnc1-c1ccncc1 (stereo not given) | 8.1% | i | 4.3% | i | -16.0% | 11.8%
COc1ccc(C(NC(=O)C2CCCCC2)c2c(O)ccc3ccccc23)cc1 (stereo not given) | -13.6% | u | -12.2% | u | 18.4µM* | u
COc1ccc(OC)c(/C=C/c2c3ccccc3cc[n+]2C)c1 | x | i | x | u | 1.41µM* | 2.24µM*
Cc1nn(C)c2c1c(C(F)(F)F)cc(=O)n2C(C)C(=O)Nc1ccccc1F (stereo not given) | x | i | x | i | -25.7% | u
CCCCNC(=O)c1ccc(CS(=O)(=O)c2ccc(OC)cc2)o1 | -6.7% | i | -9.0% | i | -25.5% | u
CCOC(=O)c1ccc(NC(=O)NCCc2ccccc2OC)cc1 | -8.7% | i | 7.4% | i | 14.6µM* | u
CCN1CCC(O)(/C=C/c2ccc(C(C)C)cc2)C(C(=O)/C=C/c2ccc(C(C)C)cc2)C1 (stereo not given) | u | u | 20.6µM* | u | 23.1µM* | 14.6µM*
COc1ccc2c(c1OC)C(=O)N1C2SC(C)(C)[C@H]1C(=O)NCC(C)C (stereo not given in full) | -1.7% | i | -1.8% | i | 5.9% | 3.5%
COc1ccc(/C(C)=N/N2C(=O)c3ccccc3NC2c2ccc(O)c(OC)c2)cc1 (stereo not given) | -2.7% | i | 1.7% | i | -7.8% | -17.6%
SMILES | HT1080-NT tox | KB-V1 MDR tox | HT1080 IDH1KD tx | KB-3-1 cytotox | TDP1 cell noCPT | TDP1 cell CPT
O=C(NCC1CCCO1)c1cccc2c1C(=O)c1ccc(N3CCC(Cc4ccccc4)CC3)cc1S2(=O)=O (stereo not given) | -12.1% | 23.1µM* | -18.9% | u | 20.6µM* | u
O=C(CCOc1ccccc1)Nc1ccc(S(=O)(=O)Nc2ncccn2)cc1 | 9.7% | u | 0.0% | i | 2.2% | -2.5%
Cc1ccc(S(=O)(=O)NC2=NCN(CC(=O)O)CN2)cc1 | 1.8% | i | -1.0% | i | -7.8% | -4.5%
CCC(=O)N1CCC1(C)C(=O)Nc1cnc2ccccc2c1 (stereo not given) | u | i | 12.0% | i | -18.6% | -8.9%
COc1ccc2ccccc2c1/C=N/NC(=S)Nc1cc(S(=O)(=O)N2CCOCC2)ccc1N1CCOCC1 | -1.6% | i | -2.6% | u | -4.6% | -4.3%
C=C(C)C(=O)Oc1ccc(N=Nc2ccc(C)cc2)ccc1=O | u | u | 23.1µM* | i | 2.91µM* | 10.3µM*
C/C=C(\C)C(=O)OC1[C@H](OC(C)=O)C2(CO)C(CC1(C)C)C1=CCC3C4(C)CCC(O[C@@H]5O[C@H](C(=O)O)[C@@H](O[C@@H]6O[C@H](CO)[C@@H](O)[C@H](O)[C@H]6O)[C@H](O)[C@H]5O[C@H]5O[C@H](CO)[C@@H](O)[C@H](O)[C@H]5O)[C@](C)(CO)C4CCC3(C)[C@]1(C)C[C@H]2O (stereo not given in full) | x | u | x | i | 14.6µM* | 11.6µM*
CCOc1ccc2nc(N3CCCC(C(=O)Nc4ccc(OC)cc4)C3)sc2c1 (stereo not given) | x | i | x | u | 11.6µM* | 14.6µM*
COc1ccc(-c2nc3ccc(Cl)cn3c2Cc2cccc(F)c2)cc1OC | u | i | u | i | 20.6µM* | 23.1µM*
CCc1ccc(-n2nc(CO)c(C(=O)NCCCCc3ccccc3)n2)cc1 | x | x | x | x | -17.9% | 7.1%
CC(=O)Nc1ccc(N2CCOCC2)c(S(=O)(=O)Nc2ccccc2Cl)c1 | -0.5% | i | 0.5% | i | -19.6% | -13.2%
